# CYP2C19 act – activators of human cytochrome P450 2C19 | recombinant CYP2C19, luciferin-H EGE luminescence; active compounds read high; 0 = fully inhibited enzyme, 1 = untreated enzyme | P33261 | activation factor at 5 µM | AID 1025 | 96,000 tested, under 10 active;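 active = activation factor of at least 2 at 5 µM in the primary screen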;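 also: 0 = wells with 2.5 mM tranylcypromine and 1 = vehicle-only wells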
# CYP2C9 inh – blocks human cytochrome P450 2C9 | CYP2C9 Supersomes, luciferin-H conversion, luminescence | inhibition, % at 5 µM | actives 20% (n = 96,000) | AID 777;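 active = blocking of liver enzyme CYP2C9 beyond about 50% at 5 µM, limit read from the data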
# CYP2C9 act – CYP2C9 (human) activation; P11712; recombinant CYP2C9, luciferin-H conversion, luminescence; active compounds read high; factor 1 = untreated enzyme, 0 = blocked; activation factor at 5 µM; actives 1.4% (n = 96,000);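 active = activation factor of 2 or more for CYP2C9 at a 5 µM dose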;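 also: 0 = sulfaphenazole-blocked wells and 1 = vehicle-only wells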
# D1 allo mod – allosterically modulates the human D1 dopamine receptor | HEK293 D1, CRE-luciferase, dopamine EC30 potentiation; actives deviate in either direction | B-score at 10 µM | P21728 | actives 5.9% (n = 58,000) | AID 641;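 active = luminescence count or its row- and column-corrected plate score outside the 99.7% band of the plate's sample wells, on either side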
# hDAT+cocaine – human DAT dopamine uptake with cocaine, either direction; actives 1.3% (n = 110,000); AID 449768; B-score at 10 µM; LLC-PK1 hDAT cells, [14C]-dopamine uptake with cocaine IC80; actives deviate in either direction;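 active = Z score or B-score, a plate-position-corrected score, falls beyond the plate's 99.7% confidence bounds, in either direction; inactive = both scores lie inside the 99.7% bounds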;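 also: scored against the spread of the other compound wells on the same plate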
# Target sequence (Q01959 whole entry, looked up): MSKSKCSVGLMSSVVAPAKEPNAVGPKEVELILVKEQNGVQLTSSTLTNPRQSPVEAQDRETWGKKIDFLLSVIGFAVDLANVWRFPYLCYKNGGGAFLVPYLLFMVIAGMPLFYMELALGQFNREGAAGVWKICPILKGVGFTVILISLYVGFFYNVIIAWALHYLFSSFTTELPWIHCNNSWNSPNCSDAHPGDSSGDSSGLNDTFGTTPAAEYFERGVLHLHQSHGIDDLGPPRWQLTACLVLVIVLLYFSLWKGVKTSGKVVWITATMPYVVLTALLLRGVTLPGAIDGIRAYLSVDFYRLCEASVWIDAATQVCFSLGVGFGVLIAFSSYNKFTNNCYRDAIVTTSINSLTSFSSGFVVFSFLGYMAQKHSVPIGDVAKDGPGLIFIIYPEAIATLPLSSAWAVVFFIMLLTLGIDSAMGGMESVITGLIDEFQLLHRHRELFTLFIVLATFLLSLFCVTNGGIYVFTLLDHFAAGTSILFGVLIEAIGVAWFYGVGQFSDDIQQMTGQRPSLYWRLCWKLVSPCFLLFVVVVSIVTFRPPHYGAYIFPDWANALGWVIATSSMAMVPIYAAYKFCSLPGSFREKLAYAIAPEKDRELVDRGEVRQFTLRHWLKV
# CYP2C19 inhib – blocks human cytochrome P450 2C19 | P33261 | CYP2C19 Supersomes, luciferin-H EGE luminescence, 30 min | inhibition, % at 5 µM | actives 21% (n = 96,000) | AID 778;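 active = CYP2C19 inhibition above a set limit at 5 µM in the primary screen, cut at about 50% in these data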;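 also: plate controls were negative control wells for no effect and 2.5 mM tranylcypromine positive control for full effect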
# An asterisk follows results filed as active; / = no result shown; ! = not active in a repeat. Sampled rows, rich in hits. Any-hit rate of the full collection: about 28%.
SMILES,CYP2C19 act,CYP2C9 inh,CYP2C9 act,D1 allo mod,hDAT+cocaine,CYP2C19 inhib
CCOC(=O)c1cnn(-c2cc(Oc3ccccc3C)ncn2)c1N,0.9,14,0.9,/,-0.86,12
COC(=O)CCCC(=O)Nc1ccc(Cl)c(Cl)c1,/,/,/,-0.3,0.79,/
CC(C)N(C(=O)CSc1nnc(NC(=O)C2CCC2)s1)C(C)C,1.1,-29,1.3,-0.71,0.78,-10
CNC(=O)c1cc2cc(OC)ccc2n1CCN(Cc1ccccc1)Cc1ccccc1,0.1,67*,0.3,/,0.012,92*
O=S(=O)(NCCc1ccc2c(c1)OCCO2)c1cccs1,0.6,36,0.6,/,-2.2,43
Cc1cccc(NC(=O)CCN2CC(C)OC(C)C2)c1 (stereo not drawn),0.3,2,1,0.57,0.64,73*
CCOC(=O)c1ccc(N2C(=O)C(O)=C(C(C)=O)C2c2ccccc2)cc1 (stereo not drawn),/,/,/,/,-0.36,/
O=C1C(=O)N(Cc2cccnc2)C(c2ccccn2)/C1=C(/O)c1ccccc1 (stereo not drawn),1,76*,0.2,/,0.62,5
CCCCn1ccnc1C(=O)c1cccc(S(=O)(=O)N2CC(C)CC(C)C2)c1 (stereo not drawn),0.2,90*,0.1,/,0.41,79*
COCCNC(=O)C(OC(=O)CC1Sc2ccccc2NC1=O)c1ccccc1 (stereo not drawn),/,/,/,/,-0.43,/
COc1ccc2c(C=Nc3c(C)n(C)n(-c4ccccc4)c3=O)c(O)n(Cc3ccco3)c(=O)c2c1,0.4,72*!,0.3,0.83,4.2*,60*!
CC(C)NC(=S)Nc1ccc(Oc2ccccc2)cc1,0.3,40,0.6,/,-0.4,72*
COc1ccc(C(=O)N2CCN(c3c(C)cccc3C)CC2)cc1OC,0.6,21,0.8,0.77,1.6,39
CCOc1ccccc1NC1c2ccccc2C(=O)N1c1cccnc1 (stereo not drawn),0.5,5,0.9,0.064,-0.22,52*
COc1ccc(CNC(=O)c2cccc(N(C)C)c2)cc1,0.6,-46,1.5,-0.0039,0.54,38
Cn1c(CN2CCN(c3ccc(Cl)cc3)CC2)nc2ccccc21,0.4,15,0.9,-0.38,0.87,64*
CCCCOC(=O)C(C)c1c(C)[nH]c(=S)[nH]c1=O (stereo not drawn),0.9,6,0.9,-0.98,-1.3,8
COc1ccc(N(CC(=O)Nc2ccc(S(=O)(=O)N3CCOCC3)cc2)S(=O)(=O)c2ccccc2)cc1,0.7,48,0.5,/,-0.016,28
Fc1ccc(CNc2ncnc3c2cnn3-c2ccccc2)cc1,0.8,58*,0.4,0.72,-0.62,19
COc1ccc(C2(NC(C)=O)CCN(C(=O)c3ccco3)CC2)cc1,0.7,40,0.6,-0.14,-0.31,29
O=C(N/N=C/c1cc([N+](=O)[O-])ccc1N1CCNCC1)c1ccc([N+](=O)[O-])cc1,0.9,4,1,/,0.071,6
CSc1ccccc1NC(=O)c1ccccc1N(Cc1ccccc1)S(C)(=O)=O,0.6,59*,0.4,/,-0.019,43
CCn1cc(C(=O)OC(C)C(=O)Nc2c(C)n(C)n(-c3ccccc3)c2=O)c(=O)c2ccc(C)nc21 (stereo not drawn),1,4,1,0.37,0.048,0
COc1ccc(-c2nn(C)c3sc(C(=O)NCc4ccco4)cc23)cc1OC,1.1,2,1,0.6,-0.23,-7
O=C(c1c(F)cccc1F)N(Cc1ccccn1)C1CC1,1,-7,1.1,/,-0.36,4
SMILES,CYP2C19 act,CYP2C9 inh,CYP2C9 act,D1 allo mod,hDAT+cocaine,CYP2C19 inhib
CC(=O)c1c(C)cc(C)c(CSc2nc(C)cc(=O)[nH]2)c1C,1,26,0.7,/,1.1,-1
O=c1oc2ccccc2n1CCCCCn1c(=O)oc2ccccc21,0.2,-21,1.2,0.18,-0.84,84*
Cc1cc(Cl)c(S(=O)(=O)N2CCN(c3ccccc3)CC2)cc1OCC(N)=O,/,/,/,/,1,/
c1ccc(CNc2ncnc3c2cnn3-c2ccccc2)cc1,0.9,54*,0.5,-0.56,-1.1,13
CCOc1ccccc1NC(=O)C1CC(=O)n2ncnc2N1 (stereo not drawn),1,-9,1.1,/,-0.033,-2
Cc1ccc(C2C(C#N)=C(N)Oc3cc4c(cc32)OCO4)cc1 (stereo not drawn),0.3,74*,0.3,2.5,-0.38,72*
CCc1nc(NCCN2CCOCC2)c(C#N)c2c1CCCC2,0.3,10,0.9,/,0.96,69*
COc1ccc(-c2cc(C(F)(F)F)nc(SCCC(=O)N3CCOCC3)n2)cc1,1,14,0.9,1.9,-0.43,2
COC(C[C@@H]1O[C@H]1[C@H](O)[C@@H](C)OCc1ccccc1)OC,/,/,/,/,-1.3,/
COC(=O)C(CCCCN1C(=O)C2C3C=CC(C3)C2C1=O)N1C(=O)C2C3C=CC(C3)C2C1=O (stereo not drawn),0.5,59*,0.4,-0.63,-0.93,47
COc1cc(C(C(=O)NC2CCCCC2)N(Cc2cccs2)C(=O)Cc2c[nH]c3ccccc23)cc(OC)c1OC (stereo not drawn),0.3,58*,0.4,/,0.034,73*
O=S(=O)(Cc1ccccc1)NCC1CCCO1 (stereo not drawn),0.9,-8,1.1,/,0.45,8
COc1ccc(OCC(O)CN2C(=O)c3ccccc3S2(=O)=O)cc1 (stereo not drawn),0.1,49,0.5,-0.041,-0.59,92*
COc1ccc2c(c1)CCc1c(C(=O)NC3CCCCC3)noc1-2,1,-3,1,-1.9,0.99,-1
CCOc1ccccc1NC(=O)CCS(=O)(=O)c1cccc2nonc12,0.3,8,0.9,0.018,0.091,67*
COc1ccc(NC(=O)CSc2ccc3c(c2)OCCO3)cc1OC,0.5,64*,0.4,/,-0.62,46
CS(=O)(=O)NCc1nnc(SCC(=O)NC2CCCCC2)n1-c1ccc(F)cc1,1,-2,1,0.15,1.2,-4

# Assay outcomes (PubChem)
